Test results reported in PubChem BioAssay (EPA / NIEHS).
The source made the active and inactive calls. Rule for the calls: active = hit-call score of the fitted dose curve at least 0.9, where 1 is the maximum; inactive = score below 0.9.

read-out: Alkaline Phosphatase, Placental (ALPP) gene, ALPP (gene 250); assay: LTEA_HepaRG_ALPP: Life Technologies and Expression Analysis (LTEA) Assay for Alkaline Phosphatase, Placental (ALPP) gene using HepaRG (AID 2283468); conditions: mRNA level, 48 h; actives raise or lower the signal;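 for AC50: ALPP transcript by TaqMan qRT-PCR normalized to ACTB GAPDH and POLR2A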
Procedure: LTEA_HepaRG is a cell based, multiplexed-readout assay that uses HepaRG, a human liver cell line, with measurements taken at 48 hours after chemical dosing on a 96-well plate.LTEA_HepaRG_ALPP is one of 102 assay component(s) measured in the LTEA HepaRG cell culture assay. It is a marker of Cell proliferation, survival, death.Data from the assay component LTEA_HepaRG_ALPP was analyzed into 1 endpoint. This assay endpoint, LTEA_HepaRG_ALPP, was analyzed with bidirectional fitting relative to DMSO as the negative control and baseline of activity. Using a type of inducible reporter, measures of mRNA induction for gain or loss-of-signal activity can be used to understand regulation of transcription factor activity. To generalize the intended target to other relatable targets, this assay endpoint is annotated to the phosphatase intended target family, where the subfamily is Cell proliferation, survival, death.
A total of 1060 chemcials from the ToxCast library were tested in eight-point concentration-response experiments. Cell culture and cytotoxicity assays were conducted at Thermo Fisher Scientific's Custom Services facility (Madison, WI). A single lot of human HepaRG cells (Thermo Fisher Scientific, Frederick, MD) was used for the cell culture experiments. 96-well format collagen type I coated plates of human HepaRG cells were prepared using established methods. Briefly, cryopreserved HepaRG cells were thawed, plated at a density of approximately 100,000 cells/well in HepaRG Thaw, Plate, and General Purpose media (HPRG770, Thermo Fisher Scientific), and incubated for 48 hours. 0.5% DMSO was selected as vehicle control to balance the requisite need of DMSO in HepaRG cultures to maintain differentiation (for example, baseline metabolism, proportions of hepatocytes vs. cholangiocytes), while enabling further hepatic receptor pathway activation (for example, PXR and CAR) in response to chemical exposure. 48 hours after plating, the culture medium was replaced with HepaRG Serum-Free Incudtion Media. Cells were exposed to each test chemical in duplicate and maintained in CO2 incubators for another 48 hours. Chemical plates were thawed to room temperature and 200x concentrations of treatment groups were prepared. 8-point conentration-reponse curves were made with the highest exposure at 100 uM, followed by half-log dilutions, all in 0.5% DMSO. Each test plate contained variouse controls, induction positive controls (1mM phenobarbital), cytotoxicity positive controls ([…] aflatoxin B1), vehicle controls (0.5% DMSO), and total lysis controls (0.5% DMSO). Cell morphology images were taken using an Essen IncuCyte FLR automated microscope, with six 96-well plates imaged in about 24 minutes. Images were captured and exported and JPEG files. Spent culture media was transfered to black-well plates for the LDH assay, and remaining media was sorted at -80 C for later use. Cells were treated with RLT buffer and frozen until shipped for gene expression analysis. Total RNA was isolated from the cell suspension in 75 uL of Buffer RLT (Qiagen, Germantown, MD 20874) by Quintiles/Expression Analysis (Durham, NC) using a custom isolation procedure. Total RNA from each plate well was transferred to a preamplification plate. Fluidigm's 96.96 Dynamic ArrayTM (Fluidigm, Amsterdam, the Netherlands) technology was used for gene expression analyses by quantitative reverse transcription polymerase chain reaction (qRT-PCR, performed by Quintiles/Expression Analysis, Durham, NC)89. Standard TaqManTM Assays (Applied Biosystems/ThermoFisher Scientific, Foster City, CA) were used to assess the expression of 93 genes selected based on their selectivity and sensitivity to important hepatic receptors known to be modulated by environmental chemicals; importance in human hepatocyte functionality; and hepatotoxicity. […]

| Structure (SMILES) | outcome | AC50 |
| --- | --- | --- |
| O=C1OC(=O)C2C3C=CC(C3)C12 (stereo not given) | inactive |  |
| On1ccccc1=S | inactive |  |
| CC1=CC(=O)CC(C)(C)C1 | inactive |  |
| O=C(O)c1cc(N=Nc2ccc(S(=O)(=O)Nc3ccccn3)cc2)ccc1O | inactive |  |
| COc1ccc2sc(C(=O)Nc3nnn[nH]3)c(OC(C)C)c2c1 | inactive |  |
| CCCC(=O)OCC | inactive |  |
| CCOCCO | inactive |  |
| CNS(=O)(=O)c1cc(C(=O)N2CCC(CCN3C4CCC3CC(n3c(C)nc5ccccc53)C4)(c3cccc(F)c3)CC2)c(Cl)cc1F (stereo not given) |  | 14.5 µM (active) |
| O=C1CCC(N2C(=O)c3ccccc3C2=O)C(=O)N1 (stereo not given) | inactive |  |
| CC(C)=CCC/C(C)=C/CO | inactive |  |
| NC(=O)NO | inactive |  |
| C1N2CN3CN1CN(C2)C3 | inactive |  |
| C=CCCCCCCCCC(=O)O | inactive |  |
| CCCCC(CC)COC(=O)c1ccc(C(=O)OCC(CC)CCCC)cc1 (stereo not given) | inactive |  |
| COC(=O)c1ccccc1O | inactive |  |
| Clc1nc(Cl)c(Cl)c(Cl)c1Cl | inactive |  |
| CC(C)CCCCCCCOC(=O)CCCCC(=O)OCCCCCCCC(C)C | inactive |  |
| CCc1cc(SCc2sc(-c3ccc(C(F)(F)F)cc3)nc2CN2CCN(c3ccc(OC)cc3)CC2)ccc1OCC(=O)O |  | 6.34 µM (active) |
| CNCc1ccc(NC(=O)c2c[nH]c3c2C(=O)CCC3)cc1 | inactive |  |
| CN(C)c1ccc(Cc2ccc(N(C)C)cc2)cc1 |  | 61.6 µM (active) |

| Structure (SMILES) | outcome | AC50 |
| --- | --- | --- |
| O=C(O)CC(O)C(=O)O (stereo not given) | inactive |  |
| COc1ccc(-n2nc(C(F)F)cc2-c2ccc(S(C)=O)cc2)cc1 (stereo not given) | inactive |  |
| CC(C)=CCCC(C)CCO (stereo not given) | inactive |  |
| COC(=O)c1c(Cl)c(Cl)c(C(=O)OC)c(Cl)c1Cl | inactive |  |
| Nc1nc2ncc(CNc3ccc(C(=O)N[C@@H](CCC(=O)O)C(=O)O)cc3)nc2c(=O)[nH]1 | inactive |  |
| O=c1[nH]c2ccc(S(=O)CCN3CCC(Cc4ccc(F)cc4)CC3)cc2o1 (stereo not given) |  | 64.7 µM (active) |
| CC(C)CCO | inactive |  |
| CC(=O)OCCC(C)C | inactive |  |
| CC(C)c1cccc(C(C)C)c1N1C(=O)c2ccc(O)cc2C1=O |  | 91.6 µM (active) |
| CCOCCOCCOCCO | inactive |  |
| CC/C(=C\C(=N/O)C(N)=O)C(C)[N+](=O)[O-] (stereo not given) | inactive |  |
| Nc1cccc(N)c1 | inactive |  |
| Cc1ccc(C)c(O)c1 | inactive |  |
| Cc1ccc(S(=O)(=O)O)cc1C | inactive |  |
| CC(C)(O)c1coc(S(=O)(=O)NC(=O)Nc2c3c(cc4c2CCC4)CCC3)c1 | inactive |  |
| O=C(CCCCCCCCc1cccnc1)N1CCC(C=C(c2ccccc2)c2ccccc2)CC1 |  | 13.7 µM (active) |
| COc1ccc(/C=C/S(=O)(=O)NC(=O)c2ccc(C)cc2Cl)cc1 | inactive |  |
| CCCCCCCCO | inactive |  |
| CC(=O)OC[C@H]1O[C@@](COC(C)=O)(O[C@H]2O[C@H](COC(C)=O)[C@@H](OC(C)=O)[C@H](OC(C)=O)[C@H]2OC(C)=O)[C@@H](OC(C)=O)[C@@H]1OC(C)=O | inactive |  |
| CCCCCCCCCCCCCCCO | inactive |  |
